Assay results: PubChem BioAssay (NCATS)
A number with no mark means an inactive call. Inconclusive results are not listed. Where a call stands in place of a potency, no number is given. The source made the active and inactive calls. Unless noted, calls follow the shape of the dose curve; as a rule, active = well fitted curve in the direction sought with a large enough effect; inconclusive = small, poorly fitted or top-dose-only effect, or another doubt; inactive = no such curve, though single readings can be large; an effect the other way counts as inactive or inconclusive.

How the values were obtained:
[1] = target: Mitogen-activated protein kinase 10 (Mus musculus) (UniProt Q61831); test: JNK3 AlphaScreen Assay (AID 530; active = well fitted curve in either direction with a large enough effect, not every such curve was filed as active;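 also: kinase came from lysate of stimulated human HepG2 cells; signal reports phosphorylation of biotinylated GST-cJun 1-79 at Ser73 with 10 µM ATP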)
Outline: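 Phosphorylation of biotinylated GST-cJun(1-79) at Ser73 is measured by AlphaScreen proximity luminescence. Enzyme is JNK3 in HepG2 lysates activated with interleukin-1beta and tumor necrosis factor alpha; ATP is 10 uM final.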

[2] = Cell Viability - Renal Proximal Tubule (AID 545);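 also: cells exposed to compound for 40 hours; nearly all actives have a fitted effect of over 40% in size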
Outline: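 Cytotoxicity is scored as a concentration-dependent drop in cellular ATP in primary rat renal proximal tubule cells exposed for 40 hr. AC50 derives from Hill modelling.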

[3] = Cellular Toxicity (caspase-3) Jurkat (AID 655); details: Jurkat caspase-3 activation, luminescence; caspase-3 activation: at 92.2 µM (top of the series), DMSO = 0%, tamoxifen = 100%;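 also: cells exposed to compound for 16 h at 37 °C before reading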
Outline: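 Caspase 3/7 activation is scored as increased luminescence in Jurkat cells cultured with compound for 16 hours in complete medium. AC50 values come from Hill fits of qHTS concentration-response data normalized to DMSO and 100 uM tamoxifen controls.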

[4] = Cell Viability - LYMP1-003 - Assay at 40 hr (AID 964); also: nearly all actives have a fitted effect of over 60% in size
Outline: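 Viability is taken as cellular ATP, read by CellTiter-Glo luminescence after 40 h of compound exposure at 37 C. Cells: human lymphoblastoid line LYMP1-003 at 2500/well; AC50 values derived by Hill-equation fitting of concentration-response data.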

[5] = Cell Viability - LYMP2-003 (AID 965);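 also: cells exposed to compounds for 24 h before reading; nearly all actives have a fitted effect of over 50% in size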
Outline: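 Acute cytotoxicity is scored as a concentration-dependent drop in intracellular ATP, measured by luciferase luminescence in human lymphoblastoid cells treated for 24 hours at 37 C. AC50 values derive from Hill-equation modelling.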

[6] = Cell Viability - LYMP2-009 (AID 968); also: nearly all actives have a fitted effect of over 55% in size; also: potency is read from the fitted curve at half-maximal effect
[7] = Cell Viability - LYMP2-011 (AID 969); also: nearly all actives have a fitted effect of over 60% in size
Outline: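 Cytotoxicity qHTS with ATP content as read-out: lymphoblastoid cells (2500/well) exposed to compound for 24 h at 37 C, then luciferase luminescence measured. Concentration-response data fitted with the standard Hill equation to give AC50.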

[8] = Cell Viability - LYMP2-017 (AID 972); also: nearly all actives have a fitted effect of over 55% in size; also: potency is read from the fitted curve at half-maximal effect
Outline: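 CellTiter-Glo luminescence (cellular ATP, 30 min RT) measured cytotoxicity after 24 hr compound treatment at 37 C. Cells were a human lymphoblastoid line, LYMP2-017, plated at 2500/well and incubated 5 hr first; concentration-response fitted with Hill equation for AC50.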

[9] = Cell Viability - LYMP2-021 (AID 974); also: nearly all actives have a fitted effect of over 55% in size; also: potency is read from the fitted curve at half-maximal effect
Outline: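 AC50 values come from Hill-equation fits to CellTiter-Glo luminescence (ATP content), read after 24 hour compound exposure at 37 C of 2500 LYMP2-021 lymphoblastoid cells/well; tetraoctylammonium bromide as positive control.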

[10] = Cell Viability - LYMP2-002 (AID 977)
Outline: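 In this qHTS viability screen, 2500 human lymphoblastoid cells per well receive compound for 24 hr at 37 C, and luciferase-based ATP luminescence gives the viability signal. Tetraoctylammonium bromide serves as positive control.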

[11] = Cell Viability - LYMP2-006 (AID 978); also: nearly all actives have a fitted effect of over 60% in size
Outline: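 Concentration-dependent loss of intracellular ATP in a human lymphoblastoid line after 24 hr treatment at 37 C was measured by CellTiter-Glo luminescence, with AC50 values obtained from standard Hill-equation modelling.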

[12] = Cell Viability - LYMP2-010 (AID 981); also: nearly all actives have a fitted effect of over 55% in size; also: potency is read from the fitted curve at half-maximal effect
Outline: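 CellTiter-Glo ATP luminescence measured cytotoxicity after 24 h compound exposure at 37 C. LYMP2-010 cells were seeded at 2500/well, with tetraoctylammonium bromide as control; concentration-response curves gave AC50 values by the Hill equation.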

[13] = Cell Viability - LYMP2-014 (AID 983); also: nearly all actives have a fitted effect of over 50% in size; also: potency is read from the fitted curve at half-maximal effect
Outline: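 Intracellular ATP loss, read by luciferase luminescence, measures acute cytotoxicity after 24 h compound exposure of lymphoblastoid LYMP2-014 cells (2500/well, 37 C). Concentration-response data fitted to the Hill equation for AC50.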

[14] = target: Voltage-gated inwardly rectifying potassium channel KCNH2 (Homo sapiens) (UniProt Q12809); test: qHTS Assay for Small Molecule Inhibitors of the Human hERG Channel Activity (AID 588834);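 also: lower thallium flux fluorescence means stronger hERG block; nearly all actives have a fitted effect of over 50% in size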; also: potency is read from the fitted curve at half-maximal effect
Outline: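 Cells were infected with hERG-BacMam virus for 4 hrs at room temperature, grown overnight, then seeded at 2000/well. After dye loading and roughly 10 min compound treatment, thallium influx was triggered and fluorescence recorded.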

[15] = qHTS assay for small molecule activators of the nuclear factor-kappa B (NF-kB) signaling pathway (AID 651749; active = well fitted activation curve with a large enough effect in the signal ratio; the % refers to the signal ratio); details: NF-kB-bla ME-180 cells, beta-lactamase FRET ratio, 16 h; hits give high values
Outline: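 Human ME-180 cervical cells with an NF-kB-bla construct; compounds added via 23 nL pin transfer, DMSO as vehicle; incubation 16 hr. Reporter activity measured by FRET disruption.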

[16] = qHTS assay for small molecule activators of the human pregnane X receptor (PXR) signaling pathway (AID 720659; call rule not given here)
[17] = Cellular Toxicity (caspase-3) Hek293 (AID 664); details: HEK293 caspase-3 activation, DMSO = 0%, 100 µM tamoxifen = 100%; at 92.2 µM (top of the series);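 also: cells exposed to compound for 16 h at 37 °C before readout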
Outline: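 Concentration-response qHTS: caspase 3/7 activation measured by luminescent aminoluciferin substrate cleavage after 16 h compound exposure of Hek 293 cells. AC50 from Hill equation, with DMSO as basal and 100 uM tamoxifen as 100%.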

[18] = Cell Viability - LYMP2-019 (AID 973); also: nearly all actives have a fitted effect of over 55% in size; also: potency is read from the fitted curve at half-maximal effect
Outline: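 AC50 values come from Hill-equation fits of luminescent intracellular ATP (CellTiter-Glo, 30 min, room temperature) following 24 h compound exposure at 37 C. Cells: LYMP2-019 lymphoblastoid line, 2500 per well, in complete culture medium.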

[19] = Cell Viability - LYMP2-020 (AID 986); also: nearly all actives have a fitted effect of over 55% in size; also: potency is read from the fitted curve at half-maximal effect
Outline: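 Cytotoxicity in qHTS format: luminescent ATP readout from CellTiter-Glo after 24 h compound exposure at 37 C in complete medium. LYMP2-020 lymphoblastoid cells were seeded at 2500/well; concentration-response data fitted to the Hill equation for AC50.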

[20] = Cell Viability - LYMP2-022 (AID 987); also: nearly all actives have a fitted effect of over 55% in size; also: potency is read from the fitted curve at half-maximal effect
Outline: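 Cytotoxicity read as decreased cellular ATP (CellTiter-Glo luminescence, 30 min room temperature) after 24 hours compound exposure of 2500 lymphoblastoid LYMP2-022 cells/well at 37 C. Concentration-response data fitted with standard Hill equation for AC50.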

Sequence of Voltage-gated inwardly rectifying potassium channel KCNH2 (Homo sapiens) (Q12809 whole entry, looked up): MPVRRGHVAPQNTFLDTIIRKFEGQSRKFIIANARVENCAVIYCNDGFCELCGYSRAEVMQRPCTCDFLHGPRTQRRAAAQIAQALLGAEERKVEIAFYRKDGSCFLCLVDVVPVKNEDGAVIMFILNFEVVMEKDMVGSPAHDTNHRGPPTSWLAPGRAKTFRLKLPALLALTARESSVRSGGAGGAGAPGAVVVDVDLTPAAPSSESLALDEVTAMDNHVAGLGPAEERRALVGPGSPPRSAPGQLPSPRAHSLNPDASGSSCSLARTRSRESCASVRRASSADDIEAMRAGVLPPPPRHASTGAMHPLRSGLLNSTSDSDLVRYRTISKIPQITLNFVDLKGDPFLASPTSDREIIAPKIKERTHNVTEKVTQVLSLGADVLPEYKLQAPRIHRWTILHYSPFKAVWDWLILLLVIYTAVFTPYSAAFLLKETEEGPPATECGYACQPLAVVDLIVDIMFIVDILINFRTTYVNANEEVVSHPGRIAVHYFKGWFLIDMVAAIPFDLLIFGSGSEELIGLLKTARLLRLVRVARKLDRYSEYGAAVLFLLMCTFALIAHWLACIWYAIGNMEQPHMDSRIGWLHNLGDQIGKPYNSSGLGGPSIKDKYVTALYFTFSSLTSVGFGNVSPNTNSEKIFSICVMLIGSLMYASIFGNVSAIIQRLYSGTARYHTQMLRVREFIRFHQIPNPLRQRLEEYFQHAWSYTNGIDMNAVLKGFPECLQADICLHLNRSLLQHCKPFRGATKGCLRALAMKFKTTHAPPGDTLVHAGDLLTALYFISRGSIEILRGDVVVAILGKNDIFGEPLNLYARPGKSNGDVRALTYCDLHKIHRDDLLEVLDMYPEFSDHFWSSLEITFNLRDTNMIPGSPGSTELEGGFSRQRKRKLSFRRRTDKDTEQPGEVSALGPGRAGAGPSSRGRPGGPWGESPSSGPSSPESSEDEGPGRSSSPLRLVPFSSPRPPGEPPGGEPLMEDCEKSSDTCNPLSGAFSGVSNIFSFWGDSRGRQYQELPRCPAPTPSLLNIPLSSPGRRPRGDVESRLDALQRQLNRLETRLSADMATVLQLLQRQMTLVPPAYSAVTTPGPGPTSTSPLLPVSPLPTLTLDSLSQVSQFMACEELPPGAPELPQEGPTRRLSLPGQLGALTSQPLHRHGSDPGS

Brc1cccc(-c2ccccc2)c1
Potency [1]: inactive
outcome [2]: inactive
caspase-3 activation [3]: 1.47%
Potency [4]: inactive
Potency [5]: inactive
Potency [6]: inactive
Potency [7]: inactive
Potency [8]: inactive
Potency [9]: inactive
Potency [10]: inactive
Potency [11]: inactive
Potency [12]: inactive
Potency [13]: inactive
Potency [14]: 35.5 µM (active)
activation [15]: -1.09%
outcome [16]: inactive

C=CCOCC1CO1 (stereo not drawn)
Potency [1]: inactive
outcome [2]: inactive
caspase-3 activation [3]: -0.0286%
caspase-3 activation [17]: 2.83%
Potency [4]: inactive
Potency [5]: inactive
Potency [6]: inactive
Potency [7]: inactive
Potency [8]: inactive
Potency [18]: inactive
Potency [9]: inactive
Potency [10]: inactive
Potency [11]: inactive
Potency [12]: inactive
Potency [13]: inactive
Potency [19]: inactive
Potency [20]: inactive
Potency [14]: inactive
outcome [16]: inactive

ClCCBr
Potency [1]: inactive
outcome [2]: inactive
caspase-3 activation [17]: -0.69%
Potency [5]: inactive
Potency [7]: inactive
Potency [8]: inactive
Potency [18]: inactive
Potency [10]: inactive
Potency [11]: inactive
Potency [12]: inactive
Potency [13]: inactive
Potency [19]: inactive
Potency [20]: inactive
activation [15]: 0.431%
outcome [16]: inactive

COc1ccccc1N
Potency [1]: inactive
outcome [2]: inactive
caspase-3 activation [17]: 1.4%
Potency [4]: inactive
Potency [5]: inactive
Potency [7]: inactive
Potency [18]: inactive
Potency [9]: inactive
Potency [10]: inactive
Potency [11]: inactive
Potency [12]: inactive
Potency [19]: inactive
Potency [14]: inactive
outcome [16]: inactive

Oc1cc(Cl)cc(Cl)c1
Potency [1]: inactive
outcome [2]: inactive
caspase-3 activation [3]: -0.202%
Potency [4]: inactive
Potency [5]: inactive
Potency [6]: inactive
Potency [7]: inactive
Potency [8]: inactive
Potency [18]: inactive
Potency [9]: inactive
Potency [10]: inactive
Potency [11]: inactive
Potency [12]: inactive
Potency [13]: inactive
Potency [19]: inactive
Potency [20]: inactive
Potency [14]: inactive
activation [15]: 0.715%
outcome [16]: inactive

CCOP(=S)(OCC)Oc1nc(Cl)c(Cl)cc1Cl
outcome [2]: inactive
caspase-3 activation [3]: -1.27%
Potency [4]: inactive
Potency [5]: inactive
Potency [7]: inactive
Potency [18]: inactive
Potency [9]: inactive
Potency [10]: inactive
Potency [11]: inactive
Potency [12]: inactive
Potency [19]: inactive
Potency [20]: inactive
activation [15]: -1.28% [middle of 4 runs]

Brc1ccc(Oc2ccc(Br)cc2Br)c(Br)c1
outcome [2]: inactive
caspase-3 activation [17]: 19.3%
Potency [4]: inactive
Potency [5]: inactive
Potency [6]: inactive
Potency [7]: inactive
Potency [18]: inactive
Potency [9]: inactive
Potency [10]: inactive
Potency [11]: inactive
Potency [12]: inactive
Potency [13]: inactive
Potency [19]: inactive
Potency [20]: inactive
activation [15]: 0.581%

O=P(OCCCl)(OCCCl)OCCCl
Potency [1]: inactive
outcome [2]: inactive
caspase-3 activation [3]: -1.25%
Potency [4]: inactive
Potency [6]: inactive
Potency [7]: inactive
Potency [18]: inactive
Potency [9]: inactive
Potency [10]: inactive
Potency [11]: inactive
Potency [12]: inactive
Potency [13]: inactive
Potency [19]: inactive
Potency [20]: inactive
Potency [14]: inactive
outcome [16]: inactive

C=COC(C)=O
Potency [1]: inactive
outcome [2]: inactive
caspase-3 activation [3]: 1.08%
caspase-3 activation [17]: 1.36%
Potency [4]: inactive
Potency [5]: inactive
Potency [6]: inactive
Potency [8]: inactive
Potency [18]: inactive
Potency [10]: inactive
Potency [11]: inactive
Potency [12]: inactive
Potency [13]: inactive
Potency [19]: inactive
Potency [20]: inactive
Potency [14]: inactive
activation [15]: -0.411%
outcome [16]: inactive

N#CC(O)c1ccccc1 (stereo not drawn)
Potency [1]: inactive
outcome [2]: inactive
caspase-3 activation [3]: 2.09%
caspase-3 activation [17]: 0.0339%
Potency [4]: inactive
Potency [5]: inactive
Potency [6]: inactive
Potency [7]: inactive
Potency [8]: inactive
Potency [18]: inactive
Potency [9]: inactive
Potency [10]: inactive
Potency [12]: inactive
Potency [20]: inactive
Potency [14]: inactive
activation [15]: 0.595%
outcome [16]: inactive

N#CCCC#N
Potency [1]: inactive
outcome [2]: inactive
caspase-3 activation [3]: -0.151%
Potency [6]: inactive
Potency [7]: inactive
Potency [8]: inactive
Potency [18]: inactive
Potency [9]: inactive
Potency [10]: inactive
Potency [11]: inactive
Potency [12]: inactive
Potency [13]: inactive
Potency [19]: inactive
Potency [20]: inactive
Potency [14]: inactive
activation [15]: 0.61%
outcome [16]: inactive

N#C/C=C/C#N
Potency [1]: inactive
outcome [2]: inactive
caspase-3 activation [17]: -2.32%
Potency [4]: inactive
Potency [6]: 31.6 µM (active)
Potency [8]: 31.6 µM (active)
Potency [18]: 31.6 µM (active)
Potency [9]: 39.8 µM (active)
Potency [12]: 31.6 µM (active)
Potency [13]: 39.8 µM (active)
Potency [19]: 31.6 µM (active)
Potency [20]: 15.8 µM (active)
Potency [14]: inactive
outcome [16]: inactive

CN(C)c1ccc(N=Nc2ccccc2)cc1
caspase-3 activation [3]: -9.1%
Potency [4]: inactive
Potency [5]: inactive
Potency [7]: inactive
Potency [18]: inactive
Potency [9]: inactive
Potency [11]: inactive
Potency [12]: inactive
Potency [13]: inactive
Potency [14]: inactive
